# Laboratory results from PubChem BioAssay (NCI).
# About 83,000 compounds went through this panel and 20% of them were active in at least one assay; those are over-represented in the sample as a whole.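 Step 1: grow cells in 96-well plates. Step 2: add test compound at a single concentration. Step 3: incubate 48 h. Step 4: record percent growth.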 Active and inactive are the calls of the source. Rule for the calls: active = growth percent below 10; inactive = the rest.
# Test system: HL-60(TB) leukemia
# Assay: NCI-60 one-dose screen, 48 h (100 = growth as untreated, 0 = no growth, -100 = all killed)
# Conditions: 10 µM unless noted
row,SMILES,growth
1,O=C(Cc1nc2ccc([N+](=O)[O-])cc2nc1CC(=O)c1ccccc1)c1ccccc1,31.5% (inactive)
2,COc1ccc2nc3c(cc2c1)C(=O)CC(C(F)(F)F)C3 (stereo not given),-15.1% (active)
3,CCSc1nc2scc(C)c2c(=O)[nH]1,99.8% (inactive)
4,CC1=C(C(=O)OCC2CCN(C(=O)OC(C)(C)C)CC2)[C@H](c2cccc(Br)c2)C2=C(CC(C)(C)CC2=O)N1,-17.1% (active)
5,CC1=C(C)C(=O)C(Nc2cccc(C(=O)OC(C)(C)C)c2)=C(Br)C1=O,54.9% (inactive)
6,O=C(O)c1cc2cc(OCc3ccccc3)ccc2[nH]1,112% (inactive)
7,Cc1nc(Cl)cc(N(c2cc(Cl)nc(C)n2)c2ncc(C(=O)Nc3c(C)cccc3Cl)s2)n1,81.3% (inactive)
8,CCOC(=O)C1=C(C)N2C(=NC3=C(CCC/C3=C\c3ccc(Cl)cc3)C2c2ccc(Cl)cc2)S1 (stereo not given),-10.8% (active)
9,CCC(C)(C)c1ccc(OCCCCCCN2CCNCC2)cc1,-17.4% (active)
10,COc1cccc(NC(=O)c2sc3nc(C)c(C(O)c4ccccc4)cc3c2N)c1 (stereo not given),-52% (active)
11,O=C(CSSCC(=O)c1ccc(Cl)cc1)c1ccc(Cl)cc1,44.7% (inactive)
12,C=C(C)[C@@H]1CC[C@]2(COC(=O)c3ccccc3C(=O)O)CC[C@]3(C)[C@H](CC[C@@H]4[C@@]5(C)CCCNC(C)(C)[C@@H]5CC[C@]43C)[C@@H]12,6.45% (active)
13,CC(O)CNC(Cc1ccccc1)c1ccc2c(c1)OCO2 (stereo not given),96.3% (inactive)
14,Clc1ccc2sc(-c3ccccc3)nc2c1,86.2% (inactive)
15,COc1ccc(/C=C2\Oc3cc(OCCCCN4CCCC4)ccc3C2=O)cc1,92.1% (inactive)
16,COc1ccc(NC2=C(Sc3nc(C)cc(C)n3)C(=O)N(Cc3ccccc3)C2=O)cc1Cl,58.8% [30 µM] (inactive)
17,OCCNc1ccccc1,100% (inactive)
18,O=C(Nc1nc(-c2ccccc2)cs1)c1cc(O)c(O)c(O)c1,12.6% (inactive)
19,O=C(c1ccc(Br)cc1)C(Br)C(c1ccc(Cl)cc1)C(c1ccccc1)[N+](=O)[O-] (stereo not given),99.3% (inactive)
20,COc1ccc(N2C(=O)C(Oc3ccccc3)C2c2ccc(C)cc2)cc1 (stereo not given),85.4% (inactive)

row,SMILES,growth
1,CS(=O)(=O)c1nnc(-c2ccccc2)s1,64.8% (inactive)
2,CCOC(=O)c1c(C)nc2c(c1N)CC(=O)N2Cc1ccc(OC)cc1,110% (inactive)
3,N#C/C(=C\c1ccc(-c2cccc(C(F)(F)F)c2)o1)c1nc(-c2ccco2)cs1,101% (inactive)
4,O=C(O)COc1ccc([N+](=O)[O-])cc1Cl,108% (inactive)
5,COc1ccc(-c2cc(-c3cc(-c4ccc(OC)cc4)nc(N)n3)nc(N)n2)cc1,83.6% (inactive)
6,C=CC(C)(O)CC/C=C(\CO)C(=O)OC1C(C)OC(O[C@](C)(C=C)CC/C=C(\CO)C(=O)O[C@H]2C[C@@]3(C(=O)OC4OC(CO)C(O)C(O)C4OC4OC(C)C(OC5OC(CO)C(O)C5O)C(OC5OC(CO)C(O)C(O)C5O)C4O)C(CC2(C)C)C2=CCC4[C@@]5(C)CC[C@H](OC6OC(COC7OC(C)C(O)C(O)C7OC7OCC(O)C(O)C7O)C(O)C(O)C6NC(C)=O)C(C)(C)C5CC[C@@]4(C)[C@]2(C)C[C@H]3O)C(O)C1O (stereo not given in full),-52.5% (active)
7,O=C(O)c1cc2ccccc2s1,112% (inactive)
8,CC(C)CSc1nc(N)nc2c1ncn2C1OC(CO)C(O)C1O (stereo not given),113% (inactive)
9,O=C(CN1CCOCC1)Nc1ccc2ncnc(Nc3ccc(Oc4cccc(C(F)(F)F)c4)c(Cl)c3)c2c1,70.1% (inactive)
10,COC(=O)c1cc(N=C2NC(=O)/C(=C/C=C/c3ccccc3)S2)ccc1O,-0.749% (active)
11,CN(C)CCOC(=O)Nc1ccccc1Cl,112% (inactive)
12,S=c1nn[nH]c2ccccc12,105% (inactive)
13,O=C1c2ccccc2C(=O)c2cc(Cn3cc[n+](Cc4ccc5ccccc5c4)c3)ccc21,43% (inactive)
14,C[C@@H](Oc1cc(-c2cnn(C3CC4(CCCNC4)C3)c2)cnc1N)c1c(Cl)ccc(F)c1Cl (stereo not given in full),-41% (active)
15,CS(=O)(=O)c1cccc(Nc2ncc3cc(-c4ccccc4Cl)ccc3n2)c1,-8.46% (active)
16,COc1ccc(OC)c2c1C(=O)CC2C (stereo not given),103% (inactive)
17,C[C@@H](Oc1cc(-c2cnn(C3CCNCC3)c2)cnc1N)c1c(Cl)ccc(F)c1Cl,-59.4% (active)
18,CCCCCN(CCCCC)CC(O)c1c(Cl)ccc2ccccc12 (stereo not given),87.6% (inactive)
19,COc1cc(C2CC(c3ccc(C)cc3)=NN2C=O)ccc1Oc1ccnc2cc(Cl)ccc12 (stereo not given),94.8% (inactive)
20,COc1ccc(OC)c(/C=C/C(=O)c2c(C)nc3ccccc3c2/C=C/c2ccccc2)c1,47% (inactive)
